Only some compounds are listed: those with a hit (about 12% of all), similar ones and a draw of the others.
Cycloheximide cs: Cycloheximide Counterscreen for Small Molecule Inhibitors of Shiga Toxin | hit rate 12% among 300,000 | max response, % | cell reporter, cycloheximide protein synthesis inhibition counterscreen; in the data active means max response mostly above about 13%, no sharp cut-off; inactive means mostly below about 14%; further: read at 38.3 µM for the half of the compounds with a filed dose
Sm TGR block: qHTS Assay for the Inhibitors of Schistosoma Mansoni Peroxiredoxins; Potency, µM (top dose mostly 114 µM), actives largely listed as inhibitors; hit rate 3% among 360,000; purified TGR, DTNB reduction, TNB absorbance 405 nm; active means well fitted inhibition curve with a large enough effect; inconclusive means small, poorly fitted or top-dose-only effect; inactive means no such curve, though single readings can be large or run the other way; further: nearly all actives have a fitted effect of over 60% in size
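First, TGR (20 nM dispensed) and NADPH were mixed with compound. Second, a 15 min room-temperature incubation followed. Third, further NADPH and then DTNB were added to start the reaction. Finally, TNB absorbance was monitored kinetically.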
Shiga inhibitor: A qHTS for Small Molecule Inhibitors of Shiga Toxin | inhibition, % at 38.7 µM | Vero cells, Shiga toxin protein synthesis inhibition reporter | hit rate 9.2% among 290,000; in the data active means inhibition mostly above about 28%, no sharp cut-off; inactive means mostly below about 43%
FMDV inh: High Throughput Screening for Foot and Mouth Disease Virus Antivirals; hit rate 1.2% among 410,000; FMDV antiviral cell-based qHTS; Potency, µM (doses to about 57.9 µM), most hits filed as inhibitors; calls by dose curve; tested in HEK293T cells; further: read-out not given here; nearly all actives have a fitted effect of over 45% in size
Numbers stand for hits; - = inactive; ? = inconclusive; . = not tested or not shown; ! = repeats disagree.

SMILES	Cycloheximide cs	Sm TGR block	Shiga inhibitor	FMDV inh
COc1cccc2c1Oc1ncccc1N(C(=O)CCC(=O)NCc1ccc(OC(C)C)cc1)C2	.	-	.	-
Cc1nn(-c2ccccc2)c(OC(=O)c2ccc(Br)cc2)c1S(=O)(=O)c1ccccc1	.	?	.	-
CCOC(=O)Cn1c(=O)c(-c2ccccc2N)nc2ccccc21	25	-	-	-
CN(CCCC1CCCC1)C(=O)CCc1nnc(-c2ccccc2)o1	32	.	53	-
O=C(c1cccc(Cl)c1)n1nc(-c2cccnc2)nc1NCc1ccccc1	.	-	.	-
COc1ccccc1CN1CC[C@@]2(CCCN(C(=O)c3c(C)noc3C)C2)C1	.	.	.	-
COc1ccc(NC(=O)N2CCCC3(CCN(C(=O)c4ccc(OC)cc4)CC3)C2)cc1	.	.	.	-
CCN(C(=O)/C=C/c1ccccc1)C1CCCCC1	6.9	-	-	-
Cc1ccc(NC(=O)Cc2c(O)c3ccccc3[nH]c2=O)c(C)c1	17.7	-	-	-
Cc1cc(N)n(-c2nc3ccccc3s2)n1	-	-	-	?
O=C(Nc1ccccc1Cl)C1CCN(c2nc3ccccc3[nH]2)CC1	.	-	.	-
O=C1CCCCN1CCC(=O)N1CCCC(N2CCN(c3ccccc3)CC2)C1 (stereo not given)	-	-	-	-
Cc1ccc(NC(=O)c2c(C)oc3c2C2=NCCN2C=N3)cc1F	.	-	.	-
CC(C)Cn1c(=O)c2sccc2n2c(CCCC(=O)Nc3ccc(Cl)cc3)nnc12	.	-	.	-
N#CC1=C(N)Oc2cc(O)c(Cl)cc2C1c1ccccc1F (stereo not given)	-	44.7µM	-	-
O=C(c1ccccc1Cl)N1N=C(c2ccc(Br)cc2)CC1c1nc2ccccc2[nH]1 (stereo not given)	17	-	-	-
CCC(C)NC(=O)c1ccc2c(c1)nc1n2CCCCC1 (stereo not given)	.	-	.	-
CCC(C)NC(=O)c1nn(-c2ccc(C)cc2)nc1CO (stereo not given)	.	-	.	-
COc1cc(C(C[N+](=O)[O-])c2c(C)cc3ccccn23)ccc1O (stereo not given)	-	17.8µM	-	22.4µM
Cc1ccc(NC(=O)CCNS(=O)(=O)c2ccc3c(c2)CCN3C(=O)C2CC2)c(Cl)c1	.	?	.	-
Oc1ccc(C2=NNC(c3ccc(O)cc3)=NN2)cc1	-	-	-	-
O=C(CSc1ncccn1)NCc1ccc(Cl)cc1	49	.	73	-
COc1ccc(C(=O)O)cc1OC	.	.	.	-
Cc1cc(O)c(C(c2cccc(Cl)c2)N2CCN(c3ccccc3)CC2)c(=O)n1Cc1ccco1 (stereo not given)	.	4µM	.	?
CN(CCC1CCCCO1)C(=O)CCc1nnc(CCCCc2ccccc2)o1 (stereo not given)	17	-	-	-
SMILES	Cycloheximide cs	Sm TGR block	Shiga inhibitor	FMDV inh
CCCC(=O)NCC(c1ccc2c(c1)OCO2)N1CCN(c2ccccc2)CC1 (stereo not given)	.	-	.	-
O=C(c1ccc2c(c1)OCO2)c1cn(Cc2ccc(F)cc2)c2ccccc2c1=O	.	-	.	-
CCc1ccc(/C=N/Nc2ncnc3nc[nH]c23)cc1	40	-	82	-
Cc1nc2ccc(Oc3ccccc3)cc2s1	.	-	.	-
COc1ccc(NS(=O)(=O)c2ccc(NC(=O)c3ccccn3)cc2)cc1	.	-	.	-
COc1ccc(N2C(=O)CC(Cc3ccc(Br)cc3)C2=O)cc1 (stereo not given)	-	-	-	-
N/C(=N\OC(=O)CCC1CCCC1)c1cccnc1	14.8	-	-	-
Cc1ccc(-c2c(C)sc(=NC(=O)c3ccco3)n2C)cc1	67	-	97	.
COC(=O)C1C(c2ccccc2)C(C(=O)OCc2ccco2)C1c1ccccc1 (stereo not given)	72.1	?	124.6	-
COc1ccc(/C(C)=N/NC(=O)c2ccccc2N)cc1	34	-	78	-
O=C(N/N=C\c1ccccc1F)c1ccc(-c2ccccc2)cc1	36	-	-	-
COc1ccccc1NC(=O)CN1CCN(CC(=O)Nc2ccc(OCc3ccccc3)cc2)CC1	19.6	-	-	?
CCN1CCC(N(Cc2cccc(OC)c2)C(=O)Nc2cccc(C(F)(F)F)c2)CC1	.	-	.	-
O=C(Nc1cccc(Cl)c1)Nc1ccc2nccnc2c1	31.2	-	54.8	-
Cc1ccc(/C=N/NC(=O)Cc2cccn2C)s1	49	-	58	-
CC(C)c1ccc(Nc2ncnc3c2nc2n3CCCC2)cc1	.	-	.	-
CCOc1ccccc1CNC(=O)c1cnc2sc(N3CCCCCC3)nn2c1=O	.	-	.	-
CC1(C)CC(N2CCN(CCO)CC2)=CC(=S)N1	-	40µM	-	-
Cc1nc([N+](=O)[O-])c(N2CCOCC2)n1Cc1ccccc1	-	-	-	-
COc1cccc(CNc2nc(-c3cccnc3)nc3ccccc23)c1	-	-	-	?
COc1cccc(-c2nnc(SCC(=O)Nc3cc(C)on3)o2)c1	24.5	-	-	-
O=C(CSc1nc2ccccc2o1)N1CCOCC1	27	-	42	-
COc1ccc(OCC(=O)Nc2nc3ccc(NC(C)=O)cc3s2)cc1	-	.	-	-
O=C(NCC(c1ccco1)S(=O)(=O)c1cccs1)c1ccc(F)c(F)c1 (stereo not given)	.	16µM	.	-
CC1=Nc2cc(C(=O)NC(C)C)ccc2Sc2ccc(C)cc21	.	-	.	-
CCn1nnc(NC(=O)c2sc3ccccc3c2Cl)n1	42	-	66	-
CN(c1ccccc1)c1nc(N)c([N+](=O)[O-])c(Nc2ccc(F)cc2)n1	-	-	-	-
COc1cc2ccc(=O)oc2c(O)c1OCC=C(C)C	-	-	85	.
CCCS(=O)(=O)c1c(S(=O)(=O)CCC)c2cc(C(C)(C)C)ccn2c1C(=O)c1ccc(OC)c(OC)c1	.	-	.	-

Bioassay records: PubChem BioAssay, National Center for Advancing Translational Sciences (NCATS)
